Only some compounds are listed: those with a hit (about 1.5% of all), similar ones and a draw of the others.
Tb PFK inh: inhibitors of T. brucei phosphofructokinase | Potency, µM (doses to about 57.5 µM), for inactives: at the highest dose activity, negative = inhibition, hits mostly inhibitors | T. brucei PFK, ADP-Glo luminescence | 0.17% of 330,000 active | AID 485367 | O15648;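 also: potency is read from the fitted curve at half-maximal effect; 0% = uninhibited 1x PFK enzyme wells and -100% = no-enzyme wells; nearly all actives have a fitted effect of over 60% in size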
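PFK 1.25 nM, F6P 0.5 mM, ATP 0.1 mM, 0.1 M TEA pH 8.0, 5 mM MgCl2, 0.01% Tween20, 0.1% BSA; 45 min RT. ADP-Glo readout. qHTS titration up to 57 uM; curves fitted, compounds curve-classed.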
PI5P4K alpha inh: PI5P4K alpha (human) kinase inhibition. P48426. PI5P4Kalpha enzyme, ADP-Glo luminescence, 60 min; hits give low values. max response, %. 1.2% of 330,000 active. AID 652105; active = max response of -50% or lower; inconclusive = between -30% and -50%; inactive = -30% or higher; also: value at the top dose of about 77 µM; % is scaled to controls: 0 for no effect and ±100 for the full control effect
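Enzyme plus substrate dispensed, test compounds pinned in, then ATP (5 microM final) added. After 60 min at RT, ADP-Glo reagent 1 for 45 min and reagent 2 for 30 min preceded luminescence imaging.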
WRN helicase inh-1: blocks human WRN helicase; AID 651768; WRN helicase unwinding, fluorescent forked duplex, kinetic; Q14191; 0.46% of 360,000 active; Potency, µM (titrated, usually from 114 µM), inactives show at the top dose activity change, negative = inhibition, usual class: inhibitors; also: potency is read from the fitted curve at half-maximal effect; % is scaled to controls: 0 for no effect and ±100 for the full control effect; nearly all actives have a fitted effect of over 55% in size
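Enzyme (20 nM final) and test compound sit together 15 min at room temperature before substrate addition. Substrate is a single-forked duplex oligonucleotide (100 nM) labelled with fluorophore and quencher, with 2 mM ATP; helicase unwinding raises red fluorescence, read kinetically.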
Tb PGK inh: inhibitors of T. brucei phosphoglycerate kinase; PGK/GAPDH coupled, Kinase-Glo luminescence, 60 min; Potency, µM (highest dose often 57.5 µM), inactives show at the highest dose activity change, negative = inhibition, most hits filed as inhibitors; 0.043% of 380,000 active; AID 602233; also: potency is read from the fitted curve at half-maximal effect; % is scaled to controls: 0 for no effect and ±100 for the full control effect; nearly all actives have a fitted effect of over 60% in size
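Luminescent ATP detection (Kinase-Glo Plus) follows a 60-minute room-temperature incubation, with wells lacking PGK as controls. Buffer: 100 mM TEA (pH 7.6), 5 mM MgCl2, 0.01% Tween-20. Coupling enzyme GAPDH (100 nM final) supplies unstable 1,3-BPG in-well.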
TDP1 inh: inhibitors of human tyrosyl-DNA phosphodiesterase TDP1; recombinant TDP1, AlphaScreen DNA substrate cleavage; Potency, µM (doses to about 130 µM), inactives show at the top dose activity change, negative = inhibition, actives largely listed as inhibitors; 0.28% of 350,000 active; also: potency is read from the fitted curve at half-maximal effect; % is scaled to controls: 0 for no effect and ±100 for the full control effect; nearly all actives have a fitted effect of over 40% in size
Target sequence (Q9NUW8 whole entry, looked up): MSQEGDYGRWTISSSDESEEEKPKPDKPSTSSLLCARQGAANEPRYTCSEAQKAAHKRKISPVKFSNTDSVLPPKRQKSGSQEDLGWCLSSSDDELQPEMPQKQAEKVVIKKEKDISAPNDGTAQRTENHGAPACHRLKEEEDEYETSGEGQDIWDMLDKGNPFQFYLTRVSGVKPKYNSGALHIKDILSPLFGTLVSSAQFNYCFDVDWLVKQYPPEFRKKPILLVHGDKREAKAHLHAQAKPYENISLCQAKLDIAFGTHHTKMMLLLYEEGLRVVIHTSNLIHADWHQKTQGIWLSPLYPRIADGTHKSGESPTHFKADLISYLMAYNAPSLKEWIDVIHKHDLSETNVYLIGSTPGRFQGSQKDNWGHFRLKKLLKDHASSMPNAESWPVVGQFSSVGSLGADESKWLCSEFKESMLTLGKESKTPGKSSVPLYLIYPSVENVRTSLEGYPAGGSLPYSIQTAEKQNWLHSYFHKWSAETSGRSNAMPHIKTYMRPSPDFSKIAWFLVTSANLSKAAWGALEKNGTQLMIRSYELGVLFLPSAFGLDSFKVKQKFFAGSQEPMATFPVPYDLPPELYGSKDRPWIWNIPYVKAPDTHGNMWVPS
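Steps: enzyme plus compound, 15 min RT; add biotin/phosphotyrosine-FITC oligonucleotide (15 nM final), react 5 min; add donor/acceptor beads (10 ug/ml final), 10 min; read AlphaScreen. Tdp1 at 1 nM final.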
FEN1 inh-1: inhibitors of human flap endonuclease 1 | P39748 | Recombinant FEN1 flap cleavage, fluorescence, 15 min | Potency, µM (titrated, usually from 114 µM), without a hit: at the top dose activity change, negative = inhibition, most hits filed as inhibitors | 0.35% of 390,000 active | AID 588795; also: potency is read from the fitted curve at half-maximal effect; % is scaled to controls: 0 for no effect and ±100 for the full control effect; nearly all actives have a fitted effect of over 65% in size
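Reaction started by adding substrate (50 nM final) to 10 nM enzyme after 15 min room-temperature compound preincubation. Reads at 0 and 15 min, with data normalized and fitted to a four-parameter Hill equation.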
FEN1 inh-2: confirmation of human FEN1 inhibitors; shares compounds with FEN1 inh-1; FEN1 flap cleavage, TAMRA/BHQ2 fluorogenic DNA substrate; Potency, µM, usual class: inhibitors; 79% of 880 active; also: potency is read from the fitted curve at half-maximal effect; nearly all actives have a fitted effect of over 60% in size
WRN helicase inh-2: WRN helicase inhibition, cherry-pick retest; Potency, µM (top dose mostly 57.1 µM), for the others: at the highest dose activity, negative = inhibition, usual class: inhibitors; 63% of 610 active; WRN helicase DNA unwinding, fluorescence kinetic; shares compounds with WRN helicase inh-1; also: potency is read from the fitted curve at half-maximal effect; nearly all actives have a fitted effect of over 65% in size
TO displacement: binds DNA, flagged in WRN inhibitor counterscreen; shares compounds with WRN helicase inh-1; thiazole orange DNA binding displacement, fluorescence; Potency, µM (series often up to 57.1 µM), inactives show top-dose activity change, negative = inhibition, usual class: inhibitors; 10% of 610 active; AID 720499;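 also: drop in dye fluorescence marks compound binding to DNA; potency is read from the fitted curve at half-maximal effect; % is scaled to controls: 0 for no effect and ±100 for the full control effect; nearly all actives have a fitted effect of over 60% in size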
BLM helicase inh: blocks human BLM helicase in WRN counterscreen; Potency, µM (titrated, usually from 57.1 µM), without a hit: at the top dose activity change, negative = inhibition, actives largely listed as inhibitors; 60% of 610 active; shares compounds with WRN helicase inh-1; Recombinant BLM helicase DNA unwinding, red fluorescence; also: potency is read from the fitted curve at half-maximal effect; nearly all actives have a fitted effect of over 60% in size
ADP-Glo counter: interferes with ADP-Glo detection without enzyme present; 1,100 tested, under 10 active; Potency, µM (highest dose often 76.9 µM), inactives show at the highest dose activity change, negative = inhibition, hits mostly inhibitors; ADP-Glo detection counter-screen, luciferase luminescence, no enzyme; AID 743285; shares compounds with PI5P4K alpha inh
* marks the source's active call; other numbers are inactive results; [ ] = remark or other dose. Unless noted, calls follow the shape of the dose curve; as a rule, active = well fitted curve in the direction sought with a large enough effect; inconclusive = small, poorly fitted or top-dose-only effect, or another doubt; inactive = no such curve, though single readings can be large; an effect the other way counts as inactive or inconclusive.

Screening O=C(c1ccc2c(=O)n(CC3CCCO3)c(=S)[nH]c2c1)N1CCN(C(=O)c2ccco2)CC1 (centres undefined) returned FEN1 inh-1 -5%.
CN(C)c1ccc2nc3ccc(=O)cc-3sc2c1 was read as PI5P4K alpha inh -73*, WRN helicase inh-1 56µM*, Tb PGK inh inconclusive, FEN1 inh-2 43* and ADP-Glo counter inconclusive.
Screening N#C/C(=C\c1ccc(O)c(O)c1)C(=O)Nc1cccc2ncccc12 returned Tb PFK inh 17%, PI5P4K alpha inh -72*, WRN helicase inh-1 14µM*, Tb PGK inh inconclusive, FEN1 inh-1 45µM*, FEN1 inh-2 inconclusive, WRN helicase inh-2 4.3µM*, TO displacement 12µM* and BLM helicase inh 1.7µM*.
For C[C@]12CC[C@H]3c4ccc(OC[C@H]5CO5)cc4CC[C@H]3[C@H]1CC[C@@H]2O the results were TDP1 inh 7%[21 µM].
`CN1/C(=C\C=C2/SC(=S)N(CC(=O)O)C2=O)C(C)(C)c2ccccc21` gave Tb PFK inh -16%, PI5P4K alpha inh -27, WRN helicase inh-1 50µM*, Tb PGK inh -28%, TDP1 inh 5%, FEN1 inh-1 inconclusive, FEN1 inh-2 85*, WRN helicase inh-2 22µM*, TO displacement inactive and BLM helicase inh 22µM*.
Screening CN1CCN(c2ccc(Nc3c4ccccc4nc4ccccc34)cc2)CC1 returned TDP1 inh 21%, FEN1 inh-2 19*, WRN helicase inh-2 6.1µM*, TO displacement 7.6µM* and BLM helicase inh 24µM*.
For Cc1csc(NC(=O)CSc2nc3[nH]c(=O)cc(O)c3s2)n1 the results were PI5P4K alpha inh -13, WRN helicase inh-1 -5%, Tb PGK inh -1% and FEN1 inh-1 -2%.
For N#CN1CCC(NC(=O)c2cccc(C(F)(F)F)c2)CC1 the results were TDP1 inh 0%.
For COC(=O)N[C@@H](c1ccc(Br)cc1)C(C(=O)OC)C(=O)OC the results were TDP1 inh 4%.
CCN(C(=O)COC(=O)/C=C/c1ccc(F)cc1)C1CCCCC1 was read as Tb PFK inh 1%, PI5P4K alpha inh 2, WRN helicase inh-1 -3%, Tb PGK inh 10%, TDP1 inh 0% and FEN1 inh-1 -24%.
`NS(=O)(=O)c1ccc(CCNC(=O)c2ccc3nccnc3c2)cc1` gave Tb PFK inh inconclusive, PI5P4K alpha inh -68*, WRN helicase inh-1 32µM*, Tb PGK inh inconclusive, TDP1 inh 7.9µM*, FEN1 inh-1 inconclusive, FEN1 inh-2 inconclusive, WRN helicase inh-2 17µM*, TO displacement inconclusive, BLM helicase inh 7.6µM* and ADP-Glo counter 1%.
Screening Cc1cc2[nH]c3c4ccccc4nc(C)c3c2cc1C returned PI5P4K alpha inh -52*, WRN helicase inh-1 22%[11.6 µM], Tb PGK inh 1%, FEN1 inh-1 inconclusive, FEN1 inh-2 6.7* and ADP-Glo counter 6%.
For C#CCN1C(=O)S/C(=C\c2ccc(-c3ccc(C(=O)O)cc3C)o2)C1=O the results were Tb PFK inh -11%, PI5P4K alpha inh -57*, WRN helicase inh-1 inconclusive, Tb PGK inh inconclusive, FEN1 inh-1 inconclusive, FEN1 inh-2 inconclusive and ADP-Glo counter 2%.
`C=CCn1c(SCC(=O)c2ccc(O)c(O)c2)nnc1-c1ccc(OC)cc1` gave Tb PFK inh -3%, PI5P4K alpha inh -51*, WRN helicase inh-1 28µM*, Tb PGK inh -18%, FEN1 inh-1 -1%, WRN helicase inh-2 17µM*, TO displacement -4% and BLM helicase inh inconclusive.
Screening Cc1ccc(C)c(SC2=NS(=O)(=O)c3ccccc32)c1 returned TDP1 inh 1%.
Screening Cc1cc(C(=O)Nc2sccc2C#N)c2ccccc2n1 returned Tb PFK inh 2%, PI5P4K alpha inh -73*, WRN helicase inh-1 -1%[11.6 µM], Tb PGK inh 2%, TDP1 inh 4%, FEN1 inh-1 -15% and ADP-Glo counter 1%.
COc1ccc(C(=O)Oc2ccc3c(-c4ccc(OC)cc4)cc(=O)oc3c2)cc1 was read as TDP1 inh -14%.
Screening CCOc1ccccc1-n1c(=O)c2ccccc2c2ccccc2c1=O returned Tb PFK inh 0%, PI5P4K alpha inh 4, WRN helicase inh-1 inconclusive, Tb PGK inh 0%, TDP1 inh -2%, FEN1 inh-1 -19%, WRN helicase inh-2 -14%, TO displacement -15% and BLM helicase inh -11%.
CN(C)CCCNc1ncnc2sc(-c3ccccc3)cc12 was read as Tb PFK inh 1%, PI5P4K alpha inh -13, WRN helicase inh-1 -16%, Tb PGK inh inactive, FEN1 inh-1 inconclusive and FEN1 inh-2 inconclusive.
For COc1ccc(C(=O)COC(=O)CN2C(=O)C3C4C=CC(C5CC45)C3C2=O)cc1 (centres undefined) the results were Tb PFK inh 0%, PI5P4K alpha inh 7, WRN helicase inh-1 6%, Tb PGK inh -3%, TDP1 inh 0% and FEN1 inh-1 1%.

Bioassay records as filed in PubChem.
